# Measured values reported in PubChem BioAssay (NCI).
# The panel holds about 79,000 compounds, 15% with a hit somewhere; the sample as a whole holds those more often. Values without a mark were called inactive. The source made the active and inactive calls. Cut-off read from the data, not from the text of the source: active = growth inhibition above about 70%; inactive = the rest.
# Key:
# [1] = NCI Yeast Anticancer Drug Screen. Data for the rad50 strain (AID 155);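 note: 0% = growth of vehicle-only cultures of the same strain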; settings: S. cerevisiae rad50 strain growth inhibition, stronger effect = higher value
# Procedure, shortened: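 Yeast carrying a defined DNA repair defect were exposed to test compounds, and growth was compared with vehicle-treated controls to give percent inhibition.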
# [2] = NCI Yeast Anticancer Drug Screen. Data for the mec2-1 strain (AID 157); settings: S. cerevisiae mec2-1 strain, stronger effect = higher value
# Procedure, shortened: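 Test agents were screened against the mec2-1 yeast strain, with defined DNA repair or cell cycle alteration. Growth was scored as inhibition against vehicle-only controls.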
# [3] = NCI Yeast Anticancer Drug Screen. Data for the sgs1 mgt1 strain (AID 161);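 note: 0% = growth of cultures given vehicle only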; settings: S. cerevisiae sgs1 mgt1 strain, stronger effect = higher value
# Procedure, shortened: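 Test agents were incubated with a DNA-repair-mutant yeast strain. Growth was then read and compared against vehicle-treated controls.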
# [4] = NCI Yeast Anticancer Drug Screen. Data for the cln2 rad14 strain (AID 165);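 note: 0% = growth equal to vehicle treated cultures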; settings: S. cerevisiae cln2 rad14 strain, stronger effect = higher value
# Procedure, shortened: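 Growth of compound-exposed yeast (cln2 rad14 genotype) measured and expressed as inhibition relative to vehicle.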
# [5] = NCI Yeast Anticancer Drug Screen. Data for the bub3 strain (AID 167); settings: S. cerevisiae bub3 mutant strain, stronger effect = higher value
# Procedure, shortened: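 Compounds were applied to a genetically altered yeast strain carrying a cell-cycle control defect. Growth inhibition was scored against vehicle-treated controls.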
# [6] = NCI Yeast Anticancer Drug Screen. Data for the mlh1 rad18 strain (AID 175); settings: S. cerevisiae mlh1 rad18 strain growth inhibition, stronger effect = higher value
# Procedure, shortened: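 In this whole-cell yeast screen, a strain with altered DNA damage repair is challenged with compound, and its growth is measured against matched vehicle-treated controls.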
# [7] = at 5.0 µM (retest, dose inferred, filed as 0.5)
# [8] = at 50.0 µM (retest, dose inferred, filed as 5.0)
SMILES,"growth inhibition [1, 7]","growth inhibition [1, 8]",growth inhibition ([1]; at 50.0 µM),"growth inhibition [2, 7]","growth inhibition [2, 8]",growth inhibition ([2]; at 50.0 µM),"growth inhibition [3, 7]","growth inhibition [3, 8]",growth inhibition ([3]; at 50.0 µM),"growth inhibition [4, 7]","growth inhibition [4, 8]",growth inhibition ([4]; at 50.0 µM),"growth inhibition [5, 7]","growth inhibition [5, 8]",growth inhibition ([5]; at 50.0 µM),"growth inhibition [6, 7]","growth inhibition [6, 8]",growth inhibition ([6]; at 50.0 µM)
CCO/N=C1\CCCCC1SS(=O)(=O)O (stereo not given),-5%,11%,40.5%,7%,17%,-14.1%,-6%,20%,31.8%,0%,7%,15.2%,5%,22%,8.2%,-1%,4%,31.9%
O=C1/C(=C/c2cccc(O)c2)SC(=S)N1/C=C\c1nc2ccccc2[nH]c1=O,8%,2%,9.55%,-8%,-13%,5.1%,-4%,1%,3.6%,17%,-32%,33.2%,11%,-5%,-3.85%,-2%,-7%,-0.25%
COC(=O)c1nnn(-c2ccc(Cl)cc2Cl)c1C(=O)c1ccc(Cl)c(Cl)c1,11%,99% (active),98.3% (active),2%,99% (active),95.5% (active),4%,99% (active),99% (active),11%,98% (active),92.1% (active),17%,99% (active),95.8% (active),19%,99% (active),98.7% (active)
O=C1c2ccccc2SCC12OC2c1ccc(Cl)cc1 (stereo not given),9%,85% (active),95% (active),4%,88% (active),93.5% (active),16%,92% (active),95.5% (active),1%,87% (active),92% (active),21%,91% (active),94.9% (active),12%,91% (active),95.1% (active)
Cc1nc(Nc2ccccc2)sc1C(=O)NNc1ccc([N+](=O)[O-])cc1[N+](=O)[O-],19%,19%,12.6%,7%,7%,40.2%,-6%,-6%,60.8%,14%,14%,28.4%,15%,15%,43%,20%,20%,66.2%
CCc1nc(N)nc(N)c1-c1ccc(NCCCN)c([N+](=O)[O-])c1,-15%,-17%,69.7%,17%,-2%,44.8%,-19%,-36%,69.2%,-15%,-5%,69%,-44%,-18%,6.45%,-17%,-36%,82.5% (active)
Cc1ccc(S(=O)(=O)OC2COC3C(OS(=O)(=O)c4ccc(C)cc4)COC23)cc1 (stereo not given),-2%,-13%,19.6%,-7%,4%,9.8%,12%,-27%,26.4%,1%,-5%,46%,0%,-11%,96.6% (active),-39%,-63%,4%
COC(O)C(=O)c1ccc2c(c1)CC1(C2)Cc2cc3c(cc2C1=O)CCC3 (stereo not given),28%,99% (active),20.2%,40%,99% (active),23.9%,33%,98% (active),52.1%,23%,99% (active),57.4%,35%,99% (active),31.6%,41%,99% (active),45.9%
O=[N+]([O-])c1ccc(O)c(C=Nc2ccccc2)c1,-114%,31%,74.3% (active),-50%,-21%,69.5%,-51%,0%,64%,-57%,-6%,79.5% (active),-71%,-41%,54.6%,-96%,-16%,82.8% (active)
O=C(CBr)c1cccc(OC(=O)c2ccccc2)c1,91% (active),99% (active),44.2%,91% (active),98% (active),26.1%,100% (active),99% (active),68%,88% (active),99% (active),29.9%,99% (active),99% (active),56.2%,90% (active),99% (active),16.1%
